Test results as given in the supplement of paper PMC10849652.
The full data set covers some 7,900 targets. This sample favours those with a hit. About 0.6% of all pairs of compound and target were hits. Unmarked numbers belong to inactive results.

Columns and labels:
Assay in all cases: log2 fold change, soluble protein after heating vs DMSO (PISA); higher = thermal stabilisation; K562 cells, 10 uM, 30 min; active = over 0.2 and 3.5 SD of the protein, either way, in both replicates (recomputed)
erlotinib = compound: C#Cc1cccc(Nc2ncnc3cc(OCCOC)c(OCCOC)cc23)c1 [erlotinib]
Outline: (§1)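 Soluble protein was quantified by TMTpro 16plex LC-MS/MS after channel sums were equalised. It was obtained as the supernatant after 21,000xg for 90 min from pooled aliquots of K562 cells (2×10^6 cells/mL, 10 μM compound, 30 min) heated for 3 min across 48°C-58°C and extracted in PBS with 0.5% NP-40 at 4°C. Thermal stability values are relative to control samples and come from duplicates. They are given as log2 fold changes.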

[1] = compound: C/C(=N\NC(=O)C1=CC(=CC=C1)S(=O)(=O)N2CCOCC2)/C3=C(C=CC(=C3)Cl)O
Outline: as §1

[2] = compound: C1=CC(=C(C=C1Cl)C2=NC3=NC=CN=C3C(=N2)NC4=CC=NC=C4)F
Outline: as §1

[3] = compound: C1=CC(=CC=C1C2=NC3=C(N2)C=C(C=C3)C(=O)N)OC4=CC=C(C=C4)Cl
Outline: as §1

[4] = compound: C1=CC2=C(C=CC(=C2)/C=C\3/C(=O)NC(=NCC4=CC=CS4)S3)N=C1
Outline: as §1

[5] = compound: C1=CC2=NC=CN=C2C=C1/C=C/3\C(=O)NC(=O)S3
Outline: as §1

[6] = compound: C1=CC=C(C=C1)C2=NC(=C(N2)C3=CC=NC=C3)C4=CC(=C(C=C4)Cl)O
Outline: as §1

[7] = compound: C1=CC=C2C(=C1)C3=NNC4=CC=CC(=C43)C2=O
Outline: as §1

[8] = compound: C1CCN(C1)C(=O)NC2=CC=CC(=C2)NC3=NC=C(C(=N3)NCCC4=CN=CN4)Br
Outline: as §1

[9] = compound: C1CN(CCC1(CC2=CC=C(C=C2)Cl)N)C3=NC=NC4=C3C=CN4
Outline: as §1

UniProt Q86UK5, sequence (Q86UK5 whole entry, looked up): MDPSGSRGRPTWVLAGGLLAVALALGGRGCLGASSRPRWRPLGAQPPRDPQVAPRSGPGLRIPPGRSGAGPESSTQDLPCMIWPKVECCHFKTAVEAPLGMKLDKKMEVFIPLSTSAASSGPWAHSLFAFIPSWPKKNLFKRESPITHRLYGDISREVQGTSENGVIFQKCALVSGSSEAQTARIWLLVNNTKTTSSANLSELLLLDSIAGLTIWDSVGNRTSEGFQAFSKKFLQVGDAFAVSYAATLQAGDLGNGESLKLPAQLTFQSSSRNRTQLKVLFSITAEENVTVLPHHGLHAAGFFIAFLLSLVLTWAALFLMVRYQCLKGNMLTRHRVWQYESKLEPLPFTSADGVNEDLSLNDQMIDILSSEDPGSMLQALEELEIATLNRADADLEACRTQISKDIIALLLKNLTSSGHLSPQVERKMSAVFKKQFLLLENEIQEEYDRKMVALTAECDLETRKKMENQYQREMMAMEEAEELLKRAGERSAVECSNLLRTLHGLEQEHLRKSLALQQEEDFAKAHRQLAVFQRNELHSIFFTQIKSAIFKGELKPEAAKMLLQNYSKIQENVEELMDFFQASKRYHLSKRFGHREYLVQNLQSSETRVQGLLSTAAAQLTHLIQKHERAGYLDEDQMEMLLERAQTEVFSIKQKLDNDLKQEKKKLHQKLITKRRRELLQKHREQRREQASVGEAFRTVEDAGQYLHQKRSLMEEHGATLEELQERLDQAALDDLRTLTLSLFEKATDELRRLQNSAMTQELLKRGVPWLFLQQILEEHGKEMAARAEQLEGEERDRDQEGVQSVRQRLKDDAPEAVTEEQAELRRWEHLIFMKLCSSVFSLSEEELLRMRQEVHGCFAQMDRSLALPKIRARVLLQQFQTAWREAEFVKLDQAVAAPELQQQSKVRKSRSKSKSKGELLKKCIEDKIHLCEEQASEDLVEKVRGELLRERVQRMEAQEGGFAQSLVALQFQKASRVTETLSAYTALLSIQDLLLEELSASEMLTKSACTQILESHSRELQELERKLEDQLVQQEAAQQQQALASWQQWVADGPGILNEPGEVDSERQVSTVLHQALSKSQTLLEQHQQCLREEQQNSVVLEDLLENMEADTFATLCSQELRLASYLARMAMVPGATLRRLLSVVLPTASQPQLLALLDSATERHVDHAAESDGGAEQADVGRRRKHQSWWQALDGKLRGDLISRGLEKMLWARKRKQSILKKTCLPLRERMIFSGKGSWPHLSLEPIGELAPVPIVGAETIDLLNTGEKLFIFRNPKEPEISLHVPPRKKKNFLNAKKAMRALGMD
UniProt Q8IYI6, sequence (Q8IYI6 whole entry, looked up): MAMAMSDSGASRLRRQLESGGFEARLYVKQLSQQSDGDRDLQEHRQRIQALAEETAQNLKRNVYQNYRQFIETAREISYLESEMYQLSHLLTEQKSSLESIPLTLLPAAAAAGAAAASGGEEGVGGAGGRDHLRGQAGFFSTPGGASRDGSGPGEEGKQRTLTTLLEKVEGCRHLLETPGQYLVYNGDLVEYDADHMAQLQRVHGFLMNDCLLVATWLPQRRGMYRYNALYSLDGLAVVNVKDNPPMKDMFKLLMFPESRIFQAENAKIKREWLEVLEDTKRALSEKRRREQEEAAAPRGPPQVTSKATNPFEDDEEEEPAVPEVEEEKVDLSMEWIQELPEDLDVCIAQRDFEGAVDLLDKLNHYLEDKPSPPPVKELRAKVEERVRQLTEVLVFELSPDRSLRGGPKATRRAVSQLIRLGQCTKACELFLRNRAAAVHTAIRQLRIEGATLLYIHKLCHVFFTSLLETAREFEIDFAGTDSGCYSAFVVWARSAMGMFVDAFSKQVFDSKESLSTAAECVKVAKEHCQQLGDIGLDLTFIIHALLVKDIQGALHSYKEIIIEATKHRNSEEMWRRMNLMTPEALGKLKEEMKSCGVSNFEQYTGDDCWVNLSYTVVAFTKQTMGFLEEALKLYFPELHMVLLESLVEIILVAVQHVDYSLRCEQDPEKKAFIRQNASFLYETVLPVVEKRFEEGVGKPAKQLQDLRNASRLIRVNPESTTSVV
UniProt Q9H2U1, sequence (Q9H2U1 whole entry, looked up): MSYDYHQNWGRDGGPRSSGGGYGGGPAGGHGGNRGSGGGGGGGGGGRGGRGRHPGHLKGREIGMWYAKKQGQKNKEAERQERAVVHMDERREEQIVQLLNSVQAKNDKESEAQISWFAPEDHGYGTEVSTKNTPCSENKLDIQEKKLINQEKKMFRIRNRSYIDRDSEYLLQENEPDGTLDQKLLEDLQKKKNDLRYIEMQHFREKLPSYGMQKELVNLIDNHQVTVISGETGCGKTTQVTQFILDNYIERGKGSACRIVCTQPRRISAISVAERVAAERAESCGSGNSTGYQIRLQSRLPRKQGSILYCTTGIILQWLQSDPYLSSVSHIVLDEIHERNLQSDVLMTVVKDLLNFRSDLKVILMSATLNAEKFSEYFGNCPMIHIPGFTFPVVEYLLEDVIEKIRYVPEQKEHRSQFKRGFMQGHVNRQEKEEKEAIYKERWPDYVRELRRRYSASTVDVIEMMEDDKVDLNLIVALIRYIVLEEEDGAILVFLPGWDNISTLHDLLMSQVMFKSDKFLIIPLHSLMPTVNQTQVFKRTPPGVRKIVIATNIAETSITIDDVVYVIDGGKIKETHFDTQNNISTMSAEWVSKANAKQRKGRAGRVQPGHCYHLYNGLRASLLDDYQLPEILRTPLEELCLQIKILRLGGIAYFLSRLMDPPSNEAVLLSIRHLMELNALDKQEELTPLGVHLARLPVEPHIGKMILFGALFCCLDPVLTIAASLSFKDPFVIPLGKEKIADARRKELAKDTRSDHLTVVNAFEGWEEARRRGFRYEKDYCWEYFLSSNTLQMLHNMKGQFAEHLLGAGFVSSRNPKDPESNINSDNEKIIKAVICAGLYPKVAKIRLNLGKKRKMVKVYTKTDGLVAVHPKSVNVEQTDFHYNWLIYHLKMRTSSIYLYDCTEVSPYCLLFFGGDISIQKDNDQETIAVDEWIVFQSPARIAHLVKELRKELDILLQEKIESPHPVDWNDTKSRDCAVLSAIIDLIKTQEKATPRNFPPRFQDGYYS
UniProt Q7Z7A3, sequence (Q7Z7A3 whole entry, looked up): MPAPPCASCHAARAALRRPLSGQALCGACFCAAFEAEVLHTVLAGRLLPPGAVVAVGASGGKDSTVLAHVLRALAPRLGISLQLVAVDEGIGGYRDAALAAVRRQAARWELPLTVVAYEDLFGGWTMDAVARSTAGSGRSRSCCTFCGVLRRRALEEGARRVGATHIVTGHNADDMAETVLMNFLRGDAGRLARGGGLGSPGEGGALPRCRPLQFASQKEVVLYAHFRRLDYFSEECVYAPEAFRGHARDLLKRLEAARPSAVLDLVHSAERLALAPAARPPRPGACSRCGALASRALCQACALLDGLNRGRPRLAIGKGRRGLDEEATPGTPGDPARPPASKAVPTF
UniProt Q16643, sequence (Q16643 whole entry, looked up): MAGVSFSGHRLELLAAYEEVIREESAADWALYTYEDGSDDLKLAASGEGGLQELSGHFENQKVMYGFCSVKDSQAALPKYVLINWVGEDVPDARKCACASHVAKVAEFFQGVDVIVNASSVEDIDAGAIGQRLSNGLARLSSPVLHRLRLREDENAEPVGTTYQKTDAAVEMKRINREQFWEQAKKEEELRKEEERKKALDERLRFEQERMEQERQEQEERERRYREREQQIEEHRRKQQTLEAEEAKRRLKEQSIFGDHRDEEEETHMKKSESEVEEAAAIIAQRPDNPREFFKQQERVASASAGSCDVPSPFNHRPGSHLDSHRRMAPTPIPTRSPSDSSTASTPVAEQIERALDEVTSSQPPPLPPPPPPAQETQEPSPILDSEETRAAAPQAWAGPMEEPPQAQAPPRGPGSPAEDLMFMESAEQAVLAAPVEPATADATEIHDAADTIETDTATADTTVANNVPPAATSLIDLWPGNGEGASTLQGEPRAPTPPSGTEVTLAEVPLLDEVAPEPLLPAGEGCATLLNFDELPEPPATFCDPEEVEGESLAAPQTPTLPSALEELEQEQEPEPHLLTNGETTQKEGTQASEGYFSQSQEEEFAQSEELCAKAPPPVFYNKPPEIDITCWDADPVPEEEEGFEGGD
UniProt O94905, sequence (O94905 whole entry, looked up): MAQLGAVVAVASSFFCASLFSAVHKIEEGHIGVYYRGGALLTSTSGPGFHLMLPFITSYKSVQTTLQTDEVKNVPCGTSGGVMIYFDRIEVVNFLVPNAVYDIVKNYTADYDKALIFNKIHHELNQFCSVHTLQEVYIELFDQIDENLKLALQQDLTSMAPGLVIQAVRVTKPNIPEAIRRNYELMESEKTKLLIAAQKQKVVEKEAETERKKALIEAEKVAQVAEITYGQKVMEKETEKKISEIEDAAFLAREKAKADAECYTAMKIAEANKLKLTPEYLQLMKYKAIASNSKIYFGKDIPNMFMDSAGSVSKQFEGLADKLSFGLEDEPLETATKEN
UniProt P11182, sequence (P11182 whole entry, looked up): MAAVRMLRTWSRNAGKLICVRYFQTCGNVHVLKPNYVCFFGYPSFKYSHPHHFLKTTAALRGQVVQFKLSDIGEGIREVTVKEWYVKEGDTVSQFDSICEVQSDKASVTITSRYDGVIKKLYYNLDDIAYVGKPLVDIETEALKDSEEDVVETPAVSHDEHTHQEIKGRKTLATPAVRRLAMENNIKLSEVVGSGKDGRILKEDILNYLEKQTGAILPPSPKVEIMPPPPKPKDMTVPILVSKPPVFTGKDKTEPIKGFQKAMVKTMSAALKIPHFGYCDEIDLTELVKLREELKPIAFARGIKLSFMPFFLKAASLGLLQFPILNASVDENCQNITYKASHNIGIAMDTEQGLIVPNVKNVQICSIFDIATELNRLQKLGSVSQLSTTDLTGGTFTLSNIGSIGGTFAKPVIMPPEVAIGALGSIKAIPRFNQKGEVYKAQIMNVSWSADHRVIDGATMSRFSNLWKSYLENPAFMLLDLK
UniProt P00374, sequence (P00374 whole entry, looked up): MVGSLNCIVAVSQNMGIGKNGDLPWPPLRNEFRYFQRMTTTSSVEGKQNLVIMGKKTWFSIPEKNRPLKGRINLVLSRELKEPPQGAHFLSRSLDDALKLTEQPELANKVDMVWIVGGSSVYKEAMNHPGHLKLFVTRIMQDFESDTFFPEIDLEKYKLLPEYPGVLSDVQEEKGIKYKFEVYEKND

Target	log2 fold change (erlotinib)	log2 fold change [1]	log2 fold change [2]	log2 fold change [3]	log2 fold change [4]	log2 fold change [5]	log2 fold change [6]	log2 fold change [7]	log2 fold change [8]	log2 fold change [9]
EXOC8 (UniProt Q8IYI6)	0.048	0.144	-0.042	-0.056	0.05	0.017	-0.012	0.001	-0.053	-0.054
ESS2 (UniProt Q96DF8)	-0.057	-0.05	-0.013	0.046	-0.083	0.04	-0.055	-0.071	-0.008	0.096
DHX36 (UniProt Q9H2U1)	-0.089	0.013	-0.08	0.031	-0.072	0.011	0.044	-0.023	0.047	-0.066
DNTTIP2 (UniProt Q5QJE6)	-0.111	-0.186	-0.242	0.038	0.005	-0.043	-0.069	-0.269	-0.004	-0.111
FAF2 (UniProt Q96CS3)	0.009	0.078	-0.003	0.02	0.049	0.03	0.15	0.009	0.035	0.004
DBT (UniProt P11182)	-0.041	-0.019	-0.021	0.049	-0.03	0.038	0.099	-0.01	-0.006	-0.065
EVC2 (UniProt Q86UK5)	-0.01	-0.044	-0.013	-0.035	-0.069	-0.019	-0.002	0.061	-0.042	-0.117
EFL1 (UniProt Q7Z2Z2)	0	0.051	0.027	0.002	0.013	0.002	0.053	0.043	0.027	0.013
DDX46 (UniProt Q7L014)	0.053	0.23	0.134	0.081	0.034	0	-0.023	-0.022	-0.062	-0.141
FAM160B1 (UniProt Q5W0V3)	0.034	0.085	0.012	-0.007	0.019	0.037	-0.005	0	-0.035	-0.021
DHFR (UniProt P00374)	0.156	0	-0.176	-0.144	0.03	0.043	0.055	0.049	-0.047	-0.015
DPP8 (UniProt Q6V1X1)	0.093	0.088	0.067	0	0.134	0.018	-0.067	-0.011	-0.003	0.008
CTU1 (UniProt Q7Z7A3)	0.05	-0.01	0.079	0.047	0.079	0.011	0.04	0.042	0.032	0.008
FAAP100 (UniProt Q0VG06)	0.003	0.019	0.246	0.037	0.052	0.17	-0.024	0.023	-0.122	0.004
F5 (UniProt P12259)	-0.122	0	-0.002	0.061	-0.096	-0.054	-0.018	-0.064	0	0.052
DYNC1I2 isoform 2 (UniProt Q13409)	0.018	0.155	0.057	-0.056	-0.202	-0.013	0.17	0.057	-0.062	0.029
ERLIN2 (UniProt O94905)	-0.073	-0.075	-0.054	-0.014	-0.012	0.027	0.021	-0.054	-0.002	-0.097
FADS3 (UniProt Q9Y5Q0)	0.03	-0.005	0.104	0.017	0.064	0.058	0.04	0.001	-0.055	0.05
EHBP1L1 (UniProt Q8N3D4)	-0.005	0.088	0.06	-0.005	0.057	0.026	-0.013	-0.03	-0.1	-0.116
FAM118B (UniProt Q9BPY3)	0.164	0.098	0.195	-0.084	0.123	0	0.044	-0.021	-0.045	-0.023
DHCR7 (UniProt Q9UBM7)	0.113	0.041	-0.095	-0.056	0.071	0.022	0.038	-0.003	-0.037	0.623 (active)
DOCK8 (UniProt Q8NF50)	0.259	0.001	0.182	0.04	-0.092	-0.021	-0.046	0.059	-0.076	-0.071
EXTL2 (UniProt Q9UBQ6)	0.051	0.018	-0.129	0.04	0.016	0.037	-0.031	0.062	-0.092	-0.119
DBN1 isoform 3 (UniProt Q16643)	-0.095	-0.047	-0.028	0.039	-0.074	0.02	0.021	-0.029	0.089	0.041
DHRS7B (UniProt Q6IAN0)	-0.039	0.07	0.011	0.009	0.027	0.012	0.144	0.034	-0.037	0.058
CTSL (UniProt P07711)	-0.005	-0.173	-0.036	-0.022	-0.203	0.019	-0.002	-0.041	-0.023	0.005
DHX16 (UniProt O60231)	0.01	0.05	0.224	0.027	0.007	-0.01	0.014	0.013	-0.044	0.024
FAM50A (UniProt Q14320)	0.015	0.051	0.054	-0.017	-0.009	0.062	-0.019	-0.001	-0.026	-0.065
EEF1G isoform 2 (UniProt P26641)	-0.051	0.062	-0.009	-0.016	-0.036	-0.021	0.083	0.012	0.001	-0.031
DLD (UniProt P09622)	0.001	-0.018	0.044	-0.083	-0.007	-0.018	0.032	-0.018	0.031	0.054
